Compounds with a hit are over-represented: about 3.7% of the library has one in this group of screens.
GLP-1R inv ag – GLP-1 receptor (human) inverse agonism; Potency, µM (series often up to 38.3 µM), for inactives: at the top dose activity change, negative = inhibition, hits mostly inhibitors; P43220; AID 624417; HEK293 GLP-1R CRE-luciferase, luminescence, 24 h; GLP-1R form is constitutively active; 1.6% of 410,000 active; further: on the % scale 0 is the no-effect control and ±100 the full control effect; nearly all actives have a fitted effect of over 55% in size
Target sequence (P43220 whole entry, looked up): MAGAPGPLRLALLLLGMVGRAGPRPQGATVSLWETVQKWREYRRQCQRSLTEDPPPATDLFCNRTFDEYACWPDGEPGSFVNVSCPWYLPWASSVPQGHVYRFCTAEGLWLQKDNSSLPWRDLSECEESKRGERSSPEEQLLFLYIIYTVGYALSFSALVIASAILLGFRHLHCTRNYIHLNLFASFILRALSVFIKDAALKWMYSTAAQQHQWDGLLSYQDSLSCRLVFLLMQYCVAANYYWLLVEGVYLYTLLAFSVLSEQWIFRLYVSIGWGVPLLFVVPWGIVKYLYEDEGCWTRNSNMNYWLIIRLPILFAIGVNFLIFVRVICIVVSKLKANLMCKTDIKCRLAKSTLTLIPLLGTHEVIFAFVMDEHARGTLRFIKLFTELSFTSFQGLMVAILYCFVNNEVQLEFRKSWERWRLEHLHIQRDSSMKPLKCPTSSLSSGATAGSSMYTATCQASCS
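GLP-1R inverse agonism mode: basal reporter luminescence in engineered HEK293 cells measured after one day of compound exposure at 37 deg C, with a 12 min room-temperature detection step.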
S2 tox – reduces viability in counter-screen for ATXN expression inhibitors. S2 cells (HEK-293 line with an ATXN2-luciferase reporter) viability, CellTiter-Fluor protease fluorescence, 24 h. Potency, µM (series often up to 56.7 µM), usual class: cytotoxic. 0.49% of 400,000 active. AID 651635; further: nearly all actives have a fitted effect of over 40% in size
TGFb SMAD3 inh – inhibitors of TGF-b signaling; HepG2 CAGA-GFP TGF-b/SMAD3 reporter, GFP fluorescence, 18 h; TGF-beta stimulated, 500 pg/mL final; Potency, µM (highest dose often 46.1 µM), inactives show top-dose activity, negative = inhibition, hits mostly inhibitors; 1.2% of 410,000 active; AID 588855; further: on the % scale 0 is the no-effect control and ±100 the full control effect; nearly all actives have a fitted effect of over 65% in size
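Inhibition was scored as loss of TGF-beta-induced (500 pg/mL final, 18 hours, 37 degrees C) GFP in HEPG2 cells carrying a CAGA-GFP reporter, in DMEM with 1% FBS. Well GFP was summed per cell; Activity was normalised to unstimulated and stimulated DMSO wells, then concentration-response fitting.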
ATXN2 expr inh – reduces ATXN2 reporter expression in HEK-293 cells; HEK-293 ATXN2-luciferase reporter, luminescence, 24 h; Potency, µM (top dose mostly 57 µM), inactives show at the highest dose activity change, negative = inhibition, usual class: inhibitors; 0.72% of 360,000 active; AID 1745845; further: on the % scale 0 is the no-effect control and ±100 the full control effect; nearly all actives have a fitted effect of over 55% in size
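qHTS (up to 57 uM final) was run with 24 h compound exposure of reporter cells at 37 °C. Each well was multiplexed: SteadyGlo luminescence measured ATXN2-luciferase expression after a fluorogenic Gly-Phe-AFC viability readout (25 uM final).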
GLP1R ag – GLP-1 receptor (human) agonism. 0.007% of 380,000 active. P43220. Potency, µM (highest dose often 45.6 µM), without a hit: at the top dose activation, actives largely listed as activators. AID 624172. HEK293 GLP-1R CRE-luciferase, luminescence, 4-6 h; cells express a hypersensitive GLP-1R form; further: % of control where 0% means no effect
HepG2 tox – HepG2 cytotoxicity, counter-screen for TGF-b inhibitors. HepG2 CAGA-GFP viability, ATP luminescence, 18 h. Potency, µM (titrated, usually from 46.1 µM), for the others: at the top dose activity change, negative = cytotoxicity, most hits filed as cytotoxic. 0.76% of 410,000 active
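HepG2 CAGA-GFP cells (1000/well, DMEM with 1% FBS) received compound, then TGF-beta at 500 pg/mL final, and were incubated 18 hours at 37 degrees C. Viability was read by CellTiter-Glo luminescence. Media-only wells were set as complete cell-killing and DMSO as no toxicity.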
* = called active by the depositor; [ ] = remark or other dose. The call rests on the fitted dose curve; in most records, active means well fitted curve in the direction sought with a large enough effect; inconclusive means small, poorly fitted or top-dose-only effect, or another doubt; inactive means no such curve, though single readings can be large; an effect the other way counts as inactive or inconclusive. Potency means the concentration at half of the fitted maximal effect.

CCCCOc1ccc(CSC2=NCCN2)cc1[N+](=O)[O-] was read as GLP-1R inv ag 10µM*, S2 tox inconclusive, TGFb SMAD3 inh inconclusive, GLP1R ag -6% and HepG2 tox -17%.
COC(CNC(=O)CNC(=S)N(Cc1ccccc1)Cc1cccs1)OC was read as GLP-1R inv ag -28%, S2 tox inactive, TGFb SMAD3 inh -6%, ATXN2 expr inh -13%, GLP1R ag 0% and HepG2 tox -12%.
`O=C(O)c1[nH]c2ccc(Cl)cc2c1CC(=O)N1CCN(C(=O)c2ccco2)CC1` gave GLP-1R inv ag 9%, S2 tox inactive, TGFb SMAD3 inh 23%, ATXN2 expr inh 0%, GLP1R ag -24% and HepG2 tox 9%.
C=C1CCN(C(Cc2ccccc2)C(=O)O)S(=O)(=O)c2ccccc21 (stereo not drawn) was read as TGFb SMAD3 inh -1% and HepG2 tox -5%.
Screening Cc1cc(-c2ccnc(-n3ncc(C(=O)NCCc4cccnc4)c3C)n2)c(C)s1 returned S2 tox inactive.
Screening CCn1ncc(Br)c1C(=O)N(C)C12CC3CC(CC(C3)C1)C2 returned GLP-1R inv ag inconclusive, S2 tox inconclusive, TGFb SMAD3 inh -7%, ATXN2 expr inh -17%, GLP1R ag -9% and HepG2 tox -15%.
Screening COc1cc(C)ccc1OCCOCCN(C)Cc1ccccc1 returned GLP-1R inv ag inconclusive, S2 tox inactive, TGFb SMAD3 inh 0%, ATXN2 expr inh -13%, GLP1R ag 1% and HepG2 tox 20µM*.
For Cc1cc(CN(C)C(=O)c2cc(COc3ccc(C)c(C)c3)on2)on1 the results were GLP-1R inv ag inconclusive, S2 tox inactive, TGFb SMAD3 inh -2%, ATXN2 expr inh 55%, GLP1R ag 1% and HepG2 tox -1%.
Screening Cc1ccc(N2C(=O)N3[C@H](c4ccc(Cl)cc4)[C@@H]4C(=O)N(C5CCCCC5)C(=O)[C@@H]4[C@]3(Cc3ccccc3)C2=O)cc1 returned GLP-1R inv ag inconclusive, S2 tox inactive, TGFb SMAD3 inh -6%, ATXN2 expr inh 6%, GLP1R ag -2% and HepG2 tox 3%.
S=C(NCCc1ccccc1)NCC(c1ccco1)N1CCCCC1 (stereo not drawn) was read as GLP-1R inv ag 7.1µM*, S2 tox inactive, TGFb SMAD3 inh -26%, ATXN2 expr inh -1%, GLP1R ag 23% and HepG2 tox -21%.
For COc1cc(C2CC(=O)Nc3c2c(C)nn3-c2nncc(-c3ccccc3)n2)cc(OC)c1OC (stereo not drawn) the results were GLP-1R inv ag 7%, S2 tox inactive, TGFb SMAD3 inh -3%, ATXN2 expr inh -3% and HepG2 tox -11%.
COc1cccc(C(=O)NCC(=O)OCC(=O)Nc2ncc(Cl)cc2Cl)c1 was read as GLP-1R inv ag -2%, S2 tox inactive, TGFb SMAD3 inh 40%, ATXN2 expr inh 10%, GLP1R ag 0% and HepG2 tox 10µM*.
For CC(C)C[C@@H](CN1CCC[C@@H]1CN1C(=S)NC[C@@H]1Cc1ccccc1)N1C[C@H](Cc2ccc(O)cc2)N(CC2CCCCCC2)C1=S the results were GLP-1R inv ag inconclusive, S2 tox 14µM*, TGFb SMAD3 inh inconclusive, ATXN2 expr inh 22µM*, GLP1R ag 3% and HepG2 tox -80%.
For O=C(Nc1nc(-c2ccc(F)c(F)c2)cs1)Nc1ccc(F)cc1F the results were GLP-1R inv ag -3%, S2 tox inconclusive, TGFb SMAD3 inh -10%, ATXN2 expr inh 5µM*, GLP1R ag -4% and HepG2 tox 11%.
`O=C(/C=C/c1ccccc1)CC(O)(c1ccccc1)C(F)(F)F` (stereo not drawn) gave GLP-1R inv ag 11µM*, S2 tox inconclusive, TGFb SMAD3 inh 11µM*, ATXN2 expr inh inconclusive, GLP1R ag -6% and HepG2 tox -79%.
OC[C@H]1OC(O)C[C@@H](O)[C@H]1O (stereo partly drawn) was read as ATXN2 expr inh 8%.
`CC1CCCC=CC2CC(OC(=O)CN(C)C)CC2C(O)C=CC(=O)O1` (stereo not drawn) gave GLP-1R inv ag -62%, S2 tox inconclusive, TGFb SMAD3 inh inconclusive, ATXN2 expr inh inconclusive, GLP1R ag -11% and HepG2 tox -34%.
CC(C)c1ccc(NC(=S)NN(c2ccccc2)c2ccccc2)cc1 was read as GLP-1R inv ag 5.6µM*, S2 tox inactive, TGFb SMAD3 inh inconclusive, ATXN2 expr inh -4%, GLP1R ag -1% and HepG2 tox -11%.
O=C(N/N=C/c1ccc(C(F)(F)F)cc1)c1ccc(O)cc1 was read as GLP-1R inv ag inconclusive, S2 tox inactive, TGFb SMAD3 inh -19%, ATXN2 expr inh 4%, GLP1R ag 16% and HepG2 tox -20%.
Screening CCOc1ccc(-c2cn3c(n2)sc2cc(C(=O)NCCCN4CCCCC4)ccc23)cc1 returned GLP-1R inv ag 33%, S2 tox inconclusive, TGFb SMAD3 inh 0%, ATXN2 expr inh inconclusive and HepG2 tox 2.5µM*.
`O=C(NCc1ccccc1Cl)c1ccc(CS(=O)(=O)c2ccccc2)o1` gave GLP-1R inv ag 3%, S2 tox inactive, TGFb SMAD3 inh 1%, ATXN2 expr inh -13%, GLP1R ag -2% and HepG2 tox -5%.
O=C(COc1ccccc1)Nc1ccccc1N1CCCCC1 was read as GLP-1R inv ag 11µM*, S2 tox inactive, TGFb SMAD3 inh -7%, ATXN2 expr inh -8%, GLP1R ag 4% and HepG2 tox -4%.
Screening Cc1cccc(/C=C/c2onc(C)c2[N+](=O)[O-])n1 returned GLP-1R inv ag 2.8µM*, S2 tox 18µM*, TGFb SMAD3 inh 0%, ATXN2 expr inh inconclusive, GLP1R ag -1% and HepG2 tox -166%.
Screening CC1Cc2ccccc2C[N+]1(C)CC(=O)c1ccc(I)cc1 (stereo not drawn) returned TGFb SMAD3 inh 8% and HepG2 tox 16%.
Cc1nc2c(C(=O)NCCc3ccc(Cl)cc3)cnn2c(C)c1Cc1ccc(F)cc1 was read as GLP-1R inv ag -30%, TGFb SMAD3 inh 7.1µM* and HepG2 tox -95%.
C#CCOCCOCCOCCNc1nc(N2CCN(C(=O)Cn3cc(CCCN=C(N)N)nn3)CC2)nc(N2CCN(C(=O)[C@H]([C@@H](C)CC)n3cc(CCCCN)nn3)CC2)n1 was read as GLP-1R inv ag 18%, S2 tox inactive, TGFb SMAD3 inh 13%, ATXN2 expr inh -1%, GLP1R ag -2% and HepG2 tox 0%.
CCCCN1CC(c2nc3ccccc3n2CCCCOc2cc(C)ccc2C)CC1=O (stereo not drawn) was read as GLP-1R inv ag inconclusive, S2 tox inconclusive, TGFb SMAD3 inh inconclusive, ATXN2 expr inh inconclusive and HepG2 tox -92%.
COc1cc(CN2CCC3(CCC(CNC(=O)c4ccco4)O3)CC2)ccc1O (stereo not drawn) was read as S2 tox inactive.
For COc1ccc(OC)c(NC(=O)c2c(NCc3ccc(N(C)C)cc3)sc3c2CCCC3)c1 the results were GLP-1R inv ag inconclusive, S2 tox 22µM*, TGFb SMAD3 inh 0%, ATXN2 expr inh inconclusive and HepG2 tox -51%.

Bioassay records deposited in PubChem BioAssay by National Center for Advancing Translational Sciences (NCATS).
